In all, about 16,000 compounds went through this assay and about 120 (0.75%) were called active. Inconclusive results (about 4%) are left out. The sample holds actives, similar compounds and a random draw of the others, so the mix is not that of the screen. Calls follow the shape of the dose curve; as a rule, active = well fitted inhibition curve with a large enough effect; inconclusive = small, poorly fitted or top-dose-only effect; inactive = no such curve, though single readings can be large or run the other way. More than one record can exist for a structure, and the calls need not agree.
Potency is read from the fitted curve at half-maximal effect.

Rap guanine nucleotide exchange factor 3 (Homo sapiens), sequence (O95398 whole entry, looked up): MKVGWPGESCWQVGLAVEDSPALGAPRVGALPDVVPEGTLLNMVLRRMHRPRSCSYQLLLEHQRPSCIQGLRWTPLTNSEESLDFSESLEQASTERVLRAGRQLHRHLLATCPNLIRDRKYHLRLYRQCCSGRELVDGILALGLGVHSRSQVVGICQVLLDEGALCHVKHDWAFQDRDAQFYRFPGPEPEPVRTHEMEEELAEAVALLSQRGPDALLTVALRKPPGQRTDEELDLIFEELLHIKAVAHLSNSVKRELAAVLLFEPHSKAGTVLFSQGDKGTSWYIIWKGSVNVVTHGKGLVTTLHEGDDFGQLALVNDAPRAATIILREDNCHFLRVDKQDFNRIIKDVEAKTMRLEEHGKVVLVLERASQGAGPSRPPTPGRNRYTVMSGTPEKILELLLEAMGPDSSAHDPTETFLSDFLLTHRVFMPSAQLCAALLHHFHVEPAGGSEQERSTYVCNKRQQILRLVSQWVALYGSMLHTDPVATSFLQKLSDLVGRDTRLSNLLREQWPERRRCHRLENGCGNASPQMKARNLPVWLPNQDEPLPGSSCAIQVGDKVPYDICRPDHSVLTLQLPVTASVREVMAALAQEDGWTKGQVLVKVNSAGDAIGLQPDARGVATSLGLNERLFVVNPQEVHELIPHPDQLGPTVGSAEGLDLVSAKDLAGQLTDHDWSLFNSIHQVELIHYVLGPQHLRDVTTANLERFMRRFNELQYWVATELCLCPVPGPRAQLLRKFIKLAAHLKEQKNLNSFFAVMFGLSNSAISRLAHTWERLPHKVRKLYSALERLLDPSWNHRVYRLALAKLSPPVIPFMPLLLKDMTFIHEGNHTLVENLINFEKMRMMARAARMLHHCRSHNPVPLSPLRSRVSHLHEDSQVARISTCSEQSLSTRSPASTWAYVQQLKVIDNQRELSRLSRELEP

The assay addresses Rap guanine nucleotide exchange factor 3 (Homo sapiens) (UniProt O95398). Kind of assay: Validation qHTS for antagonist of cAMP-regulated guanine nucleotide exchange factor 3 (EPAC1). Also: nearly all actives have a fitted effect of over 75% in size. The settings on record: EPAC1 Rap1B-BODIPY-GDP exchange, fluorescence; series mostly up to 150 µM; activity change, negative = inhibition: at the top concentration. The text has this: Assay Provider (PI): Xiaodong Cheng Ph.D.
The University of Texas Medical Branch, […], TX
In multi-cellular eukaryotic organisms, the effects of cAMP are transduced by two ubiquitously-expressed intracellular cAMP receptors, the classic protein kinase A/cAMP-dependent protein kinase (PKA/cAPK) and the more recently discovered exchange protein directly activated by cAMP/cAMP-regulated guanine nucleotide exchange factor (EPAC/cAMP-GEF). Both PKA and EPAC are ubiquitously expressed in all tissues, and an increase in intracellular cAMP levels will lead to the activation of both PKA and EPAC. Therefore, careful dissections of the individual role and relative contribution of EPAC and PKA within the overall cAMP signaling in various model systems are critical for further elucidating the mechanism of cAMP signaling. To date no EPAC-specific antagonists and agonist, as well as isoform-specific agonists have been reported, and developing EPAC-specific pharmacological probes to determine the physiological functions that EPAC play in the overall cAMP-mediated signaling remains a major challenge within the research field. Furthermore, identified regulators of EPAC may lead to new mechanism-based therapeutic strategies specifically targeting the EPAC / cAMP-signaling components as EPAC has been implicated to play important roles in major human pathological conditions such as diabetes, heart disease, and cancer.
This qHTS will be used to screen the Molecular Libraries Small Molecule Repository (MLSMR) as a concentration-titration series using the NCGC unique quantitative screening (qHTS) platform to find activators for EPAC1. In addition, this assay will also be used as a counterscreen for the EPAC2 qHTS. This fluorescent based assay is developed and validated for EPAC1 that measures exchange using EPAC effector Rap1 complex with BODIPY-GDP, a GDP analog with a tethered fluorophores. Activators are identified by monitoring the change in fluorescence signal as the exchanged free BODIPY-GDP has a reduced fluorescence compared to Rap1-bound BODIPY-GDP. Increase in signal (activation) is the desired outcome for the EPAC1 agonist while no activity in this assay is desired for the EPAC2 agonist counterscreen.
[1] de Rooij, J., Zwartkruis, F. J., Verheijen, M. H., Cool, R. H., Nijman, S. M., Wittinghofer, A., and Bos, J.L. (1998) Nature 396, 474-477.
Briefly, three uL of reagents (100 nM EPAC1, 250 nM RAP1B-BODIPY-GDP, 50 uM GDP) were dispensed into a 1536-well Greiner black solid-bottom medium binding assay plate. Controls and test compounds (23 nL) were transferred to the plate via a Kalypsys pin tool equipped with a 1536-pin array. The plates were centrifuged at 1,000 rpm for 15 seconds followed by 5 minute incubation at room temperature. The assay plates were read at 5 minute intervals for 30 minutes in the ViewLux plate reader using 480nm excitation and 540nm emission filters. The results were normalized to the […] positive control ATA and DMSO.
Consider `COc1c2c(c(CC=C(C)C)c3oc(=O)c(-c4ccc(O)cc4)c(O)c13)OC(C)(C)C=C2`, for which the “activity change, negative = inhibition” value is -16.9% (inactive).
For the compound `CC(C)CCCC1(C)C=Cc2c(O)c3c(c(CCC(C)C)c2O1)OC12C(CC4CC1C(C)(C)OC2(CCC(C)C(=O)O)C4O)C3=O` (stereo not given), the Potency is 70.8 µM (active).
Regarding `O=C1OC(c2ccc(O)c(S(=O)(=O)O)c2)(c2ccc(O)c(S(=O)(=O)O)c2)c2c(Br)c(Br)c(Br)c(Br)c21`, the Potency is 14.1 µM (active).
Consider `N#C/C(=C/c1ccc(O)c(O)c1)C(N)=S`, for which the “activity change, negative = inhibition” value is 2.58% [at 75.8 µM] (inactive).
The same measure, in the same setting: the same measure for `ClCCN(CCCl)/C(=C\c1ccccc1)c1ccnc2ccccc12`: 23.4% (inactive); for `COc1cc(CC(C)N)cc(OC)c1OC` (stereo not given): 14.5% [at 320 µM] (inactive).
Consider `CC(C)C[C@H]1C(=O)N2CCC[C@H]2[C@]2(O)O[C@](NC(=O)[C@@H]3C[C@@H]4c5cccc6[nH]cc(c56)C[C@H]4N(C)C3)(C(C)C)C(=O)N12`, for which the “activity change, negative = inhibition” value is 16.7% (inactive).
Turning to `O=c1ccc2cc(OC3OC(CO)C(O)C(O)C3O)c(O)cc2o1` (stereo not given), the “activity change, negative = inhibition” value is 4.95% (inactive).
For the compound `O=[N+]([O-])c1cc(O)c(O)c([N+](=O)[O-])c1`, the Potency was 79.4 µM (active) and inactive.
Consider `Cn1cccc1-c1cccnc1`, for which the “activity change, negative = inhibition” value is 38% (inactive).
On to `CC[C@]1(O)CC(O[C@@H]2CC(N(C)C)C(O)C(C)O2)c2c(cc3c(c2O)C(=O)c2c(O)cccc2C3=O)C1C(=O)OC` (stereo not given in full), for which the “activity change, negative = inhibition” value is 2.61% (inactive).
`O=C(N[C@H]1N=C(c2ccccc2F)c2cccc3c2N(CC3)C1=O)c1cc2ccccc2[nH]1`: the “activity change, negative = inhibition” value was -25% (inactive).
For `CCOC(=O)[C@]12Cc3cc(OC)ccc3[C@H]1N(Cc1ccccc1)C(=O)c1cc(F)c(F)cc12`, the “activity change, negative = inhibition” value is -17% (inactive).
Regarding `O=C1C(I)=CC(=C(c2cc(I)c(O)c(I)c2)c2ccccc2C(=O)O)C=C1I`, the Potency was 39.8 µM (active).
Regarding `O[C@@H]1CCCC[C@@H]1N1CCC(c2ccccc2)CC1`, the “activity change, negative = inhibition” value was 6.71% (inactive).
The same measure, in the same setting: in the case of `CN(C)CCc1c[nH]c2cccc(O)c12` it was 41% [at 320 µM] (inactive).
`CC(C)(C)c1cc(O)ccc1O`: the Potency result is “inactive”.
Still for that read-out and setting: the same measure for `O=c1oc2ccccc2c(O)c1Cc1c(O)c2ccccc2oc1=O`: “inactive”.
For `CN(C)C1C(=O)C(C(N)=O)=C(O)[C@@]2(O)C(=O)C3=C(O)c4c(O)cccc4[C@](C)(O)C3C(O)C12` (stereo not given in full), the “activity change, negative = inhibition” value is 2.85% (inactive).
Same read-out and setting: the same measure for `CC(CC(C#N)(c1ccccc1)c1ccccc1)N(C)C` (stereo not given): 12.7% [at 320 µM] (inactive); for `O=S(=O)(O)c1cc(O)ccc1O`: 16.6% [at 75.8 µM] (inactive).
On to `O=C(Oc1ccccc1)N1CCC2(CC1)CCN(C(c1ccccc1)c1ccccc1)CC2`, for which the “activity change, negative = inhibition” value was 26.6% (inactive).
Still for that read-out and setting: the same measure for `O=c1oc2ccccc2c(O)c1C(c1ccccc1O)c1c(O)c2ccccc2oc1=O`: 22% (inactive); for `CN(CCC(N)CC(=O)NC1C=CC(n2ccc(N)nc2=O)OC1C(=O)O)C(=N)N` (stereo not given): -1.03% (inactive); for `CC(Cc1ccc2c(c1)OCO2)NO` (stereo not given): 6.99% [at 320 µM] (inactive).
For `O=C1C(Cl)=C(Cl)C(=O)C(Cl)=C1Cl`, the Potency was 39.8 µM (active).
As for `COC(=O)/C(C)=C\CC12OC(C)(C)C3CC(C=C4C(=O)c5c(OC)c6c(c(CC=C(C)C)c5OC431)OC(C)(CCC=C(C)C)C=C6)C2=O` (stereo not given), the “activity change, negative = inhibition” value is 5.89% (inactive).
On the same count and under the same terms, the same measure for `CCOCN(C(=O)CCl)c1c(C)cccc1CC`: 14.4% (inactive).
Consider `CNc1ccccc1C(=O)O`, for which the “activity change, negative = inhibition” value is 17.1% (inactive).
Consider `Oc1cc2c(cc1O)[C@H]1c3ccccc3CN[C@H]1CC2`, for which the Potency entry is “inactive”.
As for `COc1cc2c(cc1OC)[C@@H]1C(=O)c3ccc4oc(C(C)C)cc4c3OC1CO2` (stereo not given in full), the “activity change, negative = inhibition” value was 3.72% (inactive).
`CC(C)C1C(=O)N2CCC[C@H]2[C@]2(O)O[C@](NC(=O)[C@@H]3C=C4c5cccc6[nH]cc(c56)C[C@H]4N(C)C3)(C(C)C)C(=O)N12` (stereo not given in full): the “activity change, negative = inhibition” value is 37.4% (inactive).
As for `Nc1ccccc1C(=O)O`, the “activity change, negative = inhibition” value was 10.3% (inactive).
Still for that read-out and setting: in the case of `CCC(C)C(=O)c1c(O)c(C)c2oc3c(C)c(O)c(C(=O)C(C)CC)c(O)c3c2c1O` (stereo not given) it was -18% (inactive); in that of `N#CN`, 7.44% (inactive).
For the compound `Cl.Cl.Cl.Cl.Cl.Cl.N.N.N.N.NNNNN.NNNNN.O.O.[Ru].[Ru].[Ru]`, the Potency was 89.1 µM (active).
For the compound `CCc1cccc(C)c1N(C(=O)CCl)C(C)COC` (stereo not given), the “activity change, negative = inhibition” value is 1.24% (inactive).
Consider `O=[N+]([O-])c1cc(I)c(O)c(I)c1`, for which the “activity change, negative = inhibition” value is 21.3% (inactive).
Still for that read-out and setting: the same measure for `O=CN1CC2CC(C1)c1cccc(=O)n1C2` (stereo not given): 18.2% (inactive).
As to `CC(=O)O.CC(=O)O.[Cd]`, the “activity change, negative = inhibition” value was -7.38% (inactive).
`O=S(=O)(O)C(F)(F)C(F)(F)C(F)(F)C(F)(F)C(F)(F)C(F)(F)C(F)(F)C(F)(F)F`: the Potency is 35.5 µM (active).
Take `CC1Cc2ccccc2CN1` (stereo not given): the “activity change, negative = inhibition” value is 13.3% (inactive).
Turning to `O=c1oc2ccccc2c(O)c1C(CC(O)c1ccc(-c2ccc(Br)cc2)cc1)c1ccccc1` (stereo not given), the Potency is 100 µM (active).
In the case of `CC(C)=CCCC1(C)C=Cc2c(O)c3c(c(CC=C(C)C)c2O1)OC12C(=CC4CC1C(C)(C)OC2(C/C=C(/C)C(=O)O)C4O)C3=O` (stereo not given), the Potency is 63.1 µM (active).
Regarding `O=C1CC[C@@]2(O)C3Cc4ccc(O)c5c4C2(CCN3CC2CC2)[C@H]1O5` (stereo not given in full), the “activity change, negative = inhibition” value was 2.27% [at 75.8 µM] (inactive).
`C[N+](C)(C)CCOC(=O)C(O)(c1ccccc1)c1ccccc1`: the “activity change, negative = inhibition” value is 9% (inactive).
With `CC(=O)Oc1c2c(c(CC=C(C)C)c3c1C(=O)C1=CC4CC5C(C)(C)OC(C/C=C(\C)C(=O)O)(C4=O)[C@]15O3)OC(C)(CCC=C(C)C)C=C2` (stereo not given in full), the Potency is 44.7 µM (active).
Same read-out and setting: the same measure for `CC(C)=CCCC1(C)C=Cc2c(O)c3c(c(CC=C(C)C)c2O1)OC12C(=CC4CC1C(C)(C)OC2(C/C=C(/C)C(=O)O)C4=O)C3=O` (stereo not given): 50.1 µM (active); for `CN[C@H]1C[C@@H](N)[C@H](O)[C@@H](O[C@@H]2O[C@H](CO)[C@H](O)[C@@H]3OC4(O[C@H]23)O[C@H](C(N)CO)[C@H](O)[C@H](O)[C@H]4O)[C@@H]1O` (stereo not given in full): “inactive”.
As to `CC(=O)OC1CC(OC(C)=O)[C@]2(C)C(CC(OC(C)=O)[C@]3(C)C2CC[C@@]2(C)C(c4ccoc4)C[C@H]4O[C@]432)C1(C)C` (stereo not given in full), the “activity change, negative = inhibition” value was 7.6% (inactive).
Take `COP(=S)(OC)Oc1ccc(S(N)(=O)=O)cc1`: the “activity change, negative = inhibition” value is 19.3% (inactive).
On to `O=S(=O)(O)C(F)(F)C(F)(F)C(F)(F)C(F)(F)F`, for which the “activity change, negative = inhibition” value is 30.7% [at 320 µM] (inactive).
As to `O=[N+]([O-])c1ccc(O)c([N+](=O)[O-])c1`, the “activity change, negative = inhibition” value is 5.37% (inactive).
As for `CCC(=O)O[C@H]1[C@@H](N2CCCCC2)C[C@H]2[C@@H]3CC[C@H]4C[C@H](OC(C)=O)[C@@H](N5CCCCC5)C[C@]4(C)[C@H]3CC[C@@]21C`, the “activity change, negative = inhibition” value was 13.2% (inactive).
Same read-out and setting: in the case of `NC(=O)[C@H](Cc1ccccc1)NC(=O)[C@H](Cc1c[nH]c2ccccc12)NC(=O)[C@@H]1CCCN1C(=O)[C@@H](N)Cc1ccc(O)cc1` it was 5.24% [at 15.3 µM] (inactive).
The same measure, in the same setting: in the case of `CCOC(=O)C1(c2ccccc2)CCCN(C)CC1` (stereo not given) it was 17.5% (inactive).
Same read-out and setting: the same measure for `C[C@@]12CCC(O)C[C@H]1CCC1C2CC[C@]2(C)C(=O)CCC12` (stereo not given in full): 17.4% (inactive).
For `N#CC(C#N)=Cc1ccc(O)c(O)c1`, the Potency result was “inactive”.
On the same count and under the same terms, the same measure for `N#C/C(=C\c1ccc(O)c(O)c1)C(N)=S`: 89.1 µM (active).
Consider `O=[N+]([O-])c1ccc(F)c([N+](=O)[O-])c1`, for which the “activity change, negative = inhibition” value was 2.44% (inactive).

Source of the values: PubChem BioAssay AID1645882 (National Center for Advancing Translational Sciences (NCATS), 2021).
